The record followed here is PubChem BioAssay AID687022 (Broad Institute, 2013).

Screen size: about 1,000 compounds; about 360 (36%) were called active. Only a sample is shown. Values without a mark were called inactive.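 Rule for the calls: active = Fitted curve of melting temperature shift crosses the 1.0 threshold at or below the sample's highest valid tested concentration; inconclusive = Flat fit with activity 30 to 70, or invalid fit; inactive = Opposite direction, flat within 30, or no crossing.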

The assay deals with Fibroblast growth factor 22 (Homo sapiens) (UniProt Q9HCT0). The assay can be described thus: FGF22 ligand-induced thermal stabilization – biophysical, thermal shift, cherry-pick, FGF22 synaptogenesis inhibitor project, dose response (AID 687022). Note: reference of the scale not given here. The settings on record: recombinant FGF22 thermal shift, SYPRO orange melting; series mostly up to 38 µM.
Sequence of Fibroblast growth factor 22 (Homo sapiens) (Q9HCT0 whole entry, looked up): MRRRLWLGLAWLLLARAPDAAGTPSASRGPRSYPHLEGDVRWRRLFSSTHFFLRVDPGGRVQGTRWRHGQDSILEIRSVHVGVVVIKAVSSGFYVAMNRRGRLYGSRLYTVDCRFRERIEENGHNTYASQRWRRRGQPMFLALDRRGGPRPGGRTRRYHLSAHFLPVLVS
Take `Cc1[nH]c(=O)[nH]c(=O)c1S(=O)(=O)Nc1cccc([N+](=O)[O-])c1C`: the Tm shift activity entry is “inactive”.

For the molecule `CCCNC(=O)N1CC(=O)N2[C@H](C1)[C@@H](c1ccc(-c3cccc(C)c3)cc1)[C@@H]2CO`, the Tm shift activity entry was “inactive”.

For the molecule `O=c1cc[nH]c2ccc(Cl)cc12`, the Tm shift activity result was “inactive”.

Regarding `CC(=O)c1cccc(NC(=O)C2CCCN2S(=O)(=O)c2cccs2)c1` (stereo not drawn), the Tm shift activity entry is “inactive”.

In the case of `COc1ccc(CCC(C)NC(=O)Cc2ccc(OC)c(OC)c2)c(OC)c1` (stereo not drawn), the Tm shift activity entry was “inactive”.

On to `CCCN(C)C[C@H]1Oc2cc(-c3ccncc3)ccc2S(=O)(=O)N([C@H](C)CO)C[C@H]1C`, for which the Tm shift activity entry is “inactive”.

Take `O=C1C2C(C(=O)N1CCc1ccccc1)C1C=CC2C12CC2` (stereo not drawn): the Tm shift activity entry was “inactive”.

For `CCOC(=O)C1CCC(CNCc2ccccc2C)CC1` (stereo not drawn), the Tm shift activity entry was “inactive”.

`N#CCSc1n[nH]c2nc3c(c(=O)n12)C1(CCCCC1)Cc1ccccc1-3`: the Tm shift activity entry is “inactive”.

For the molecule `COc1cc(C(=O)NC(=S)Nc2ccccc2[N+](=O)[O-])cc(OC)c1OC`, the Tm shift activity entry was “inactive”.

In the case of `C/C(=N\NC(=O)CNC(=O)c1ccncc1)c1ccc(C)cc1`, the Tm shift activity result is “inactive”.

On to `CN(CC(=O)Nc1ccccc1Cl)C(=O)COC(=O)c1nc(Cl)ccc1Cl`, for which the Tm shift activity entry was “inactive”.

Regarding `CCn1c(O)c(C=NCc2ccccc2)sc1=S`, the Tm shift activity result is “inactive”.

Turning to `C[C@@H]1CN([C@H](C)CO)C(=O)Cc2cc(NS(C)(=O)=O)ccc2O[C@@H]1CN(C)Cc1ccc(C(=O)O)cc1`, the Tm shift activity result is “inactive”.

Regarding `CC(C)CC#Cc1cnc2c(c1)C(=O)N([C@@H](C)CO)C[C@H](C)[C@@H](CN(C)Cc1ccccn1)O2`, the Tm shift activity entry is “inactive”.

As to `O=C(CCc1ccc(S(=O)(=O)N2CCOCC2)cc1)Nc1ccccc1F`, the Tm shift activity result is “inactive”.

`C/C=C/c1ccc([C@@H]2[C@H](C#N)N(C(=O)CN3CCOCC3)[C@H]2CO)cc1`: the Tm shift activity entry was “inactive”.

Take `COc1cc(CCC(=O)OCC(=O)Nc2ccc(C)cc2Br)cc(OC)c1OC`: the Tm shift activity entry was “inactive”.

Regarding `CN1CCN(C(=O)C[C@@H]2CC[C@H]3[C@@H](COC[C@H](O)CN3CC3CCCCC3)O2)CC1`, the Tm shift activity entry is “inactive”.

In the case of `C[C@H]1CN([C@@H](C)CO)S(=O)(=O)c2ccc(/C=C/c3ccccc3)cc2O[C@@H]1CN(C)Cc1ccc(C(=O)O)cc1`, the Tm shift activity result is “inactive”.

Regarding `CCCC#Cc1ccc2c(c1)O[C@H](CN(C)C(C)=O)[C@@H](C)CN([C@@H](C)CO)S2(=O)=O`, the Tm shift activity entry was “inactive”.

With `C[C@H]1CN([C@@H](C)CO)S(=O)(=O)c2ccc(C#Cc3ccncc3)cc2O[C@H]1CN(C)C(=O)Nc1ccc2c(c1)OCO2`, the Tm shift activity result is “inactive”.

`COc1cc(C2C(C#N)=C(N)Oc3n[nH]c(-c4cccnc4)c32)cc(Br)c1O` (stereo not drawn): the Tm shift activity entry was “inactive”.

For `C[C@@H]1CN([C@@H](C)CO)C(=O)CCCn2nncc2CO[C@H]1CN(C)Cc1ccccc1C(=O)O`, the Tm shift activity entry was “inactive”.

On to `CCN1C(=O)c2cccc3c(S(=O)(=O)Nc4ccc(O)c(C(=O)O)c4)ccc1c23`, for which the Tm shift activity is 0.895% [at 5 µM].

Regarding `O=C(COc1ccc(S(=O)(=O)Nc2ccccc2)cc1)NCc1ccncc1`, the Tm shift activity entry was “inactive”.

Take `CN(C)CCN1C(=O)C2C3C=CC(C3)C2C1=O` (stereo not drawn): the Tm shift activity entry is “inactive”.

Take `COCC(=O)N(C)C[C@H]1Oc2cc(C#Cc3ccccc3)ccc2S(=O)(=O)N([C@H](C)CO)C[C@H]1C`: the Tm shift activity result was “inactive”.

For the molecule `O=C(NCC[C@@H]1CC[C@@H](NC(=O)C2CCOCC2)[C@H](CO)O1)Nc1ccc(Cl)cc1`, the Tm shift activity result was “inactive”.

Turning to `CC(C)NC(=O)Nc1ccc2c(c1)C(=O)N([C@H](C)CO)C[C@H](C)[C@H](CN(C)C(=O)Nc1cccc3ccccc13)O2`, the Tm shift activity entry is “inactive”.

For the molecule `O=C(O)C1CSC2(CCN(Cc3ccccc3)CC2)N1` (stereo not drawn), the Tm shift activity result is “inactive”.

As to `Fc1ccccc1Nc1n[nH]c(=S)s1`, the Tm shift activity entry was “inactive”.

For the molecule `O=C(N/N=C/c1cccc(O)c1)c1cc(-c2ccc3c(c2)OCO3)n[nH]1`, the Tm shift activity result is “inactive”.

Take `COc1cc(/C=N/NC(=O)c2ccncc2)ccc1OCC(=O)Nc1cccc([N+](=O)[O-])c1`: the Tm shift activity result is “inactive”.

Take `CC(=O)N(C)C[C@@H]1Oc2ncc(C#CC(C)(C)O)cc2C(=O)N([C@@H](C)CO)C[C@H]1C`: the Tm shift activity result is “inactive”.

For `Cc1nc2cc(C(=O)NCc3ccc4c(c3)OCO4)ccc2n1-c1ccc(Br)cc1`, the Tm shift activity entry was “inactive”.

With `O=[N+]([O-])c1ccc2oc(/C=C/c3ccc(O)cc3)nc2c1`, the Tm shift activity result was “inactive”.

As to `C[C@@H]1CN([C@@H](C)CO)C(=O)c2cc(NS(C)(=O)=O)ccc2O[C@@H]1CN(C)Cc1ccc2c(c1)OCO2`, the Tm shift activity entry is “inactive”.

On to `C[C@H](CO)N1C[C@H](C)[C@H](CN(C)C(=O)CC2CC2)Oc2ncc(C#CC3(O)CCCC3)cc2C1=O`, for which the Tm shift activity result is “inactive”.

Take `O=C(NC[C@@H]1[C@H](c2ccccc2)[C@H](CO)N1C(=O)Cc1cccnc1)C1CC1`: the Tm shift activity entry is “inactive”.

In the case of `CCc1cccc(NS(=O)(=O)c2ccc3c(c2)NC(=O)CC(=O)N3)c1`, the Tm shift activity entry was “inactive”.

On to `CCC(=O)N1CC2(C1)[C@H](c1ccc(-c3cccc(C)c3)cc1)[C@@H](CO)N2S(C)(=O)=O`, for which the Tm shift activity result is “inactive”.

Regarding `O=C(C1CCOCC1)N1C[C@@H]2[C@H](c3ccccc31)[C@@H](CO)N2Cc1ccccc1`, the Tm shift activity result is “inactive”.

As for `CC(OC(=O)c1ccccc1)C(=O)NCCC1=CCCCC1` (stereo not drawn), the Tm shift activity result was “inactive”.

Turning to `O=C(COc1cccc(Cl)c1)NCC(c1cccs1)N1CCOCC1` (stereo not drawn), the Tm shift activity result was “inactive”.

`Cc1cccc(NC(=O)COc2coc(CN3CCc4ccccc4C3)cc2=O)c1`: the Tm shift activity entry was “inactive”.

In the case of `c1ccc(NCc2ccccn2)cc1`, the Tm shift activity result is “inactive”.

As to `CN1CCN(C(=O)C[C@H]2C=C[C@@H](NC(=O)c3ccc4c(c3)OCO4)[C@H](CO)O2)CC1`, the Tm shift activity result is “inactive”.

For the molecule `CN(C)S(=O)(=O)n1cnc([C@@H]2[C@@H]3C(=O)OC[C@@H]3C[C@]23N=CN(Cc2ccccc2)C3=O)c1`, the Tm shift activity result was “inactive”.

In the case of `O=[N+]([O-])c1ccc2nc(-c3ccc(Cl)cc3)[nH]c2c1`, the Tm shift activity result was “inactive”.

As to `O=C(Nc1cccc2ccccc12)c1cccc([N+](=O)[O-])c1`, the Tm shift activity result is “inactive”.

Consider `CCc1ccc(NC(=O)c2ccc(-n3cncn3)c([N+](=O)[O-])c2)cc1`, for which the Tm shift activity result was “inactive”.

Turning to `COc1cc([N+](=O)[O-])ccc1NC(=O)CN1CCCC1`, the Tm shift activity entry is “inactive”.

With `Cc1nc2ccc(NC(=O)c3cc([N+](=O)[O-])cc([N+](=O)[O-])c3Cl)cc2s1`, the Tm shift activity result is “inactive”.

In the case of `CN=C1NN=C(c2cc(C)n(-c3c(C)n(C)n(-c4ccccc4)c3=O)c2C)CS1`, the Tm shift activity entry is “inactive”.

Regarding `Cc1ccc(-c2c[n+](CC(=O)Nc3ccc(C)cc3C)c3n2CCC3)cc1`, the Tm shift activity entry is “inactive”.

Turning to `COC(=O)Cc1n[nH]c(=O)c2ccccc12`, the Tm shift activity result is “inactive”.

In the case of `Cn1cccc1/C=N/NC(=O)Cc1cccc2ccccc12`, the Tm shift activity entry was “inactive”.

Turning to `O=C(NCCc1c[nH]c2ccccc12)C(=O)NCC1CCCO1` (stereo not drawn), the Tm shift activity entry was “inactive”.

Consider `N#CCC(=O)Nc1ccc(C(=O)NCCc2c[nH]c3ccccc23)cc1`, for which the Tm shift activity entry is “inactive”.

Regarding `COc1cccc(S(=O)(=O)Nc2ccc3c(c2)[C@@H]2C[C@H](CC(=O)NC4CCCCC4)O[C@@H](CO)[C@@H]2O3)c1`, the Tm shift activity entry is “inactive”.

On to `C=CCC1c2cccc(C(=O)O)c2C(=O)N1c1cccc(OC)c1` (stereo not drawn), for which the Tm shift activity entry is “inactive”.

In the case of `COCC(=O)Nc1ccc2c(c1)[C@H]1C[C@@H](CC(=O)NCc3ccccn3)O[C@H](CO)[C@H]1O2`, the Tm shift activity entry is “inactive”.

Take `CCOC(=O)c1c(C)oc2cc(Br)c(O)c(Br)c12`: the Tm shift activity result was “inactive”.

On to `C[C@H]1CN([C@@H](C)CO)C(=O)c2cc(NS(=O)(=O)c3ccc(Cl)cc3)ccc2O[C@@H]1CN(C)C(=O)Nc1ccc2c(c1)OCO2`, for which the Tm shift activity result was “inactive”.

Turning to `CCC(=O)N1[C@H](CO)[C@@H](c2ccccc2)[C@H]1CN(C)C(=O)CN1CCOCC1`, the Tm shift activity result was “inactive”.

Consider `O=C(c1cccc(F)c1)N1C[C@H]2[C@@H](c3ccccc31)[C@@H](CO)N2C(=O)c1ccccn1`, for which the Tm shift activity entry is “inactive”.

For `CCOc1ccc(NC(=O)c2cccc(-n3cccc3)c2)cc1S(=O)(=O)N1CCOCC1`, the Tm shift activity result was “inactive”.

On to `CC(C)NC(=O)N1[C@H](CO)[C@H](c2ccccc2-c2ccc(F)cc2)[C@@H]1C#N`, for which the Tm shift activity entry is “inactive”.

Take `O=C(O)C1CCN(S(=O)(=O)Cc2ccccc2)CC1`: the Tm shift activity entry is “inactive”.

As to `COc1ccc(NC(=O)CN(c2ccc(C(C)C)cc2)S(=O)(=O)c2c(C)noc2C)cc1OC`, the Tm shift activity result is “inactive”.

Take `CO[C@@H]1CN(C)C(=O)c2cc(NC(=O)C3CCCC3)ccc2OC[C@H](C)N(CCC(F)(F)F)C[C@H]1C`: the Tm shift activity entry was “inactive”.

For the molecule `NS(=O)(=O)c1ccc2c(c1)C(=NO)c1cc(S(N)(=O)=O)ccc1-2`, the Tm shift activity entry was “inactive”.

Turning to `Oc1c(CN2CCOCC2)cc(CN2CCOCC2)c(O)c1O`, the Tm shift activity result was “inactive”.

`O=C(Nc1ccccc1Cl)N1[C@H](CO)[C@@H]2c3ccccc3NC[C@@H]21`: the Tm shift activity result is “inactive”.

As for `COc1ccc(NS(=O)(=O)c2cc(N=Nc3c(O)[nH]c(=O)[nH]c3=O)ccc2Cl)cc1`, the Tm shift activity entry is “inactive”.

As for `COc1ccccc1C(=O)N1C[C@H]2[C@@H](c3ccccc31)[C@H](CO)N2C(=O)C1CCCCC1`, the Tm shift activity result is “inactive”.

`N#C[C@@H]1[C@@H](c2ccc(C3=CCCCC3)cc2)[C@H](CO)N1S(=O)(=O)c1ccccc1`: the Tm shift activity result was “inactive”.

Regarding `Cc1cccc(C(=O)NNC(=O)c2ccc(NS(=O)(=O)c3cccs3)cc2)c1C`, the Tm shift activity result was “inactive”.

For the molecule `COc1ccccc1NC(=O)c1ccc(NC(=O)COC(=O)c2ccc(O)cc2)cc1`, the Tm shift activity entry is “inactive”.

Regarding `COc1ccccc1N(C)S(=O)(=O)c1ccc(C(=O)Nc2ccc(C(N)=O)cc2)cc1`, the Tm shift activity result is “inactive”.

On to `CCC(C)N(C(=O)COc1ccc(-c2nnco2)cc1)C1CCS(=O)(=O)C1` (stereo not drawn), for which the Tm shift activity result is “inactive”.

In the case of `O=C(Nc1cccc(S(=O)(=O)N2CCCCC2)c1)C1=NN(c2ccccc2)C(=O)CC1`, the Tm shift activity result is “inactive”.

With `COc1cccc(NC(=O)N[C@@H]2CC[C@@H](CC(=O)Nc3ccccc3)O[C@H]2CO)c1`, the Tm shift activity entry was “inactive”.

Regarding `CN(C)CC(=O)Nc1ccc2c(c1)[C@H]1C[C@@H](CC(=O)NCC3CC3)O[C@H](CO)[C@H]1O2`, the Tm shift activity result is “inactive”.

Take `COC(=O)[C@]1(C)N[C@H](c2ccc(-c3ccccc3)cc2)[C@@H]2C(=O)N(C)C(=O)[C@@H]21`: the Tm shift activity result was “inactive”.

Consider `Cc1ccc(S(=O)(=O)Nc2ccc3c(c2)CC(=O)N([C@H](C)CO)C[C@@H](C)[C@H](CN(C)C(=O)Nc2ccccc2)O3)cc1`, for which the Tm shift activity entry was “inactive”.

Turning to `COc1ccc(C(=O)Nc2ccccc2N2CCOCC2)cc1S(=O)(=O)N1CCOCC1`, the Tm shift activity entry was “inactive”.
